7 molecules from PubChem BioAssay (Tox21) can be followed below.

SMILES strings stand for the structures. Several values for one entry are separate records, joined by “and”; a condition that tells them apart may be missing. Identical values can stand only once. Records with an inconclusive call do not appear. More than one record can exist for a structure, and the calls need not agree. Activity calls are given as the source filed them. Unless noted, the call rests on the fitted dose curve; in most records, active means well fitted curve in the direction sought with a large enough effect in the repeat runs; inconclusive means weak or mixed curves; inactive means no such curve, though single readings can be large; an effect the other way counts as inactive or inconclusive.

Assay [1] in a line: A CellTox Green Cytotoxicity Assay to monitor cytotoxicity in HEK293 cells - 32 hour (AID 1224881). Further: nearly all actives have a fitted effect of over 40% in size. Further: potency means the concentration at half of the fitted maximal effect. A digest of the protocol:
(§1)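 Each value comes from one timepoint of a single continuous run in which HEK293 cells with CellTox Green were exposed to compound for up to 40 h at 37 C, dye fluorescence rising with cell death.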

Assay [2] in a line: A CellTox Green Cytotoxicity Assay to monitor cytotoxicity in HepG2 cells - 32 hour (AID 1224883). Further: nearly all actives have a fitted effect of over 50% in size. Further: potency means the concentration at half of the fitted maximal effect. In outline:
(§2)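 Continuous culture of HepG2 cells with a membrane-impermeant DNA dye; rising fluorescence marks dead cells. Compound exposure lasted up to 40 h at 37 C, with reads every 8 h from 0 h.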

Assay [3] can be described thus: A CellTox Green Cytotoxicity Assay to monitor cytotoxicity in HEK293 cells - 8 hour (AID 1224884). Further: nearly all actives have a fitted effect of over 35% in size. Further: potency means the concentration at half of the fitted maximal effect. In outline: as §1
Assay [4] can be described thus: qHTS RealTime-Glo MT Cell Viability Assay in HepG2 cells - 16 hour (AID 1224885). Further: nearly all actives have a fitted effect of over 50% in size. Further: potency means the concentration at half of the fitted maximal effect. In outline: (§3)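 Compound treatment began 5 h after plating HepG2 cells (600/well) with NanoLuc luciferase and prosubstrate. Plates stayed at 37 C for 40 h; luminescence was captured at six time points, 0 h through 40 h.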
Assay [5] can be described thus: qHTS RealTime-Glo MT Cell Viability Assay in HEK293 cells - 24 hour (AID 1224886). Further: nearly all actives have a fitted effect of over 50% in size. Further: potency means the concentration at half of the fitted maximal effect. In outline: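 Quantitative high-throughput screen of the Tox21 10K library in HEK293: cells and RealTime-Glo reagents plated together, compound added at 5 h, luminescence monitored through 40 h at 37 C.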
A short description of assay [6]: qHTS RealTime-Glo MT Cell Viability Assay in HepG2 cells - 0 hour (AID 1224889). Further: nearly all actives have a fitted effect of over 50% in size. In outline: as §3
Assay [7] is described as follows: A CellTox Green Cytotoxicity Assay to monitor cytotoxicity in HepG2 cells - 8 hour (AID 1224890). Further: nearly all actives have a fitted effect of over 45% in size. Further: potency means the concentration at half of the fitted maximal effect. In outline:
as §2

A short description of assay [8]: qHTS assay to identify small molecule antagonists of the estrogen receptor alpha (ER-alpha) signaling pathway using the BG1 cell line in the presence of 0.1 nM 17-beta-estradiol - cell viability counter screen (AID 1259241). Further: nearly all actives have a fitted effect of over 40% in size. A digest of the protocol:
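Live-cell protease activity (CellTiter-Fluor fluorescence, 30 min) was read in the same wells after VM7Luc4E2 cells had been exposed to compounds with 0.1 nM 17beta-estradiol for 22 hr at 37C.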

Assay [9] in a line: qHTS assay to identify small molecule antagonists of the androgen receptor (AR) signaling pathway using the MDA cell line in the presence of 0.5 nM R1881 - cell viability counter screen (AID 1259242). Further: nearly all actives have a fitted effect of over 45% in size. Further: potency means the concentration at half of the fitted maximal effect. A digest of the protocol:
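Fluorescence from CellTiter-Fluor, which reports protease activity of live cells, was read 30 min after reagent addition to MDA-kb2 cells that had been incubated 16 hr with compound and 0.5 nM R1881.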

The target of assay [10] is Estrogen receptor (Homo sapiens) (UniProt P03372). The assay can be described thus: qHTS assay to identify small molecule antagonists of the estrogen receptor alpha (ER-alpha) signaling pathway using the BG1 cell line in the presence of 0.1 nM 17-beta-estradiol (AID 1259244). Further: nearly all actives have a fitted effect of over 50% in size. Further: potency means the concentration at half of the fitted maximal effect. In outline: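 Quantitative high-throughput screen in VM7Luc4E2 cells: compound plus 0.1 nM E2 (final), 22 h, 37C, 5% CO2; ONE-Glo added, 30 min room temperature, luminescence measured.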
Sequence of Estrogen receptor (Homo sapiens) (P03372 whole entry, looked up): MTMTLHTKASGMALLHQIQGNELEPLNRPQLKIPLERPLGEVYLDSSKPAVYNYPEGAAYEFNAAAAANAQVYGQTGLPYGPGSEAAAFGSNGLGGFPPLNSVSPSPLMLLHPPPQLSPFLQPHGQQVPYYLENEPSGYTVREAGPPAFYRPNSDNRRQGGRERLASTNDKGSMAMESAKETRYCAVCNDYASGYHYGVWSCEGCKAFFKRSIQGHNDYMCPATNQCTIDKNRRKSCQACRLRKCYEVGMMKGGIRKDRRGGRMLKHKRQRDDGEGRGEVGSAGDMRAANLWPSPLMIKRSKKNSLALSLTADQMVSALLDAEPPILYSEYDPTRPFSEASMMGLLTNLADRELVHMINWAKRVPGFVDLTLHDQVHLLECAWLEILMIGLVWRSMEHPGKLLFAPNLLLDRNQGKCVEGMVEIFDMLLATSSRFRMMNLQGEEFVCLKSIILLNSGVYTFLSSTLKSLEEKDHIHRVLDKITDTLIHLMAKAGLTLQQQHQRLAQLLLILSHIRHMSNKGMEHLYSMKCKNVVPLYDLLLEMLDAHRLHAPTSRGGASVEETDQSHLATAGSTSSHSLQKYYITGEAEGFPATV

The nature of assay [11]: qHTS assay to identify small molecule HDAC inhibitors (AID 1259364). Further: top concentration of the series differs between compounds; nearly all actives have a fitted effect of over 45% in size. A digest of the protocol:
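Endogenous HDAC class I/II activity was measured in wild-type HCT-116 cells by HDAC-Glo luminescence after 2 h compound treatment.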

Assay [12] is described as follows: qHTS assay to identify small molecule HDAC inhibitors - cell viability counter screen (AID 1259365). In outline: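 HCT-116 (wild type), 1,500 cells/well, overnight 37C/5% CO2; compound in DMSO 2hr; CellTiter-Glo 30min RT; luminescence read.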
Assay [13] can be described thus: qHTS assay to identify small molecule agonists of the sonic hedgehog signaling (Shh) pathway - cell viability counter screen (AID 1259366). Further: nearly all actives have a fitted effect of over 50% in size. Further: potency means the concentration at half of the fitted maximal effect. In outline: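 CellTiter-Fluor fluorescence read-out, 1 hr at 37C, added after 23hr compound exposure. Cells: 3T3 Gli1-Luc, an NIH/3T3 clone with stably integrated Gli1-Luc reporter, plated 4hr before compound.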
Assay [14] in a line: qHTS assay to identify small molecule antagonists of the sonic hedgehog signaling (Shh) pathway - cell viability counter screen (AID 1259367). Further: nearly all actives have a fitted effect of over 55% in size. Further: potency means the concentration at half of the fitted maximal effect. In outline: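 After a 4 hr settling period, 3T3 Gli1-Luc cells were treated with DMSO-dissolved chemicals and conditioned medium, kept 24 hr at 37C in 5% CO2, and assayed for viability by CellTiter-Fluor fluorescence following 1 hr reagent incubation.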

Assay [15] can be described thus: qHTS assay to identify small molecule agonists of the sonic hedgehog signaling (Shh) pathway (AID 1259368; calls by dose curve; further: nearly all actives have a fitted effect of over 15% in size; further: potency means the concentration at half of the fitted maximal effect). A digest of the protocol: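 Luminescent signal was taken as a measure of Gli1-controlled luciferase expression in stably transfected NIH/3T3-derived cells that had been treated for 24 hr with compounds delivered in DMSO.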
Assay [16] can be described thus: A CellTox Green Cytotoxicity Assay to monitor cytotoxicity in HepG2 cells - 0 hour (AID 1224882). Further: nearly all actives have a fitted effect of over 35% in size. In outline:
as §2

Assay [17] in a line: qHTS RealTime-Glo MT Cell Viability Assay in HEK293 cells - 8 hour (AID 1224887). In outline:
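qHTS format; HEK293 cells with NanoLuc/prosubstrate reagent, 37 C/5% CO2 for 5 h pre-dosing; compounds 23 nL in DMSO; luminescence at each time point reflects viable cells.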

Assay [18] addresses Androgen receptor (Homo sapiens) (UniProt P10275). The assay can be described thus: qHTS assay to identify small molecule antagonists of the androgen receptor (AR) signaling pathway using the MDA cell line in the presence of 0.5 nM R1881 (AID 1259243). Further: nearly all actives have a fitted effect of over 50% in size. Further: potency means the concentration at half of the fitted maximal effect. In outline: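 Inhibition of R1881 (0.5 nM final) induced reporter signal was measured in human MDA-kb2 cells; note the MMTV promoter also responds to GR. Exposure lasted 16 hr at 37C.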

The nature of assay [19]: A CellTox Green Cytotoxicity Assay to monitor cytotoxicity in HEK293 cells - 16 hour (AID 1224888). Further: nearly all actives have a fitted effect of over 35% in size. A digest of the protocol: as §1
The nature of assay [20]: qHTS assay to identify small molecule phospholipidosis (PLD) inducers (AID 1259344; active means well fitted curve in the direction sought with a large enough effect; an effect the other way counts as inactive or inconclusive). In outline: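 HepG2 cells grown on collagen I take up LipidTOX Red while exposed to compound for 24 h; after fixation they are imaged at 20x and pit metrics are extracted.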
On the % scale 0 is the no-effect control and ±100 the full control effect.

Sequence of Androgen receptor (Homo sapiens) (P10275 whole entry, looked up): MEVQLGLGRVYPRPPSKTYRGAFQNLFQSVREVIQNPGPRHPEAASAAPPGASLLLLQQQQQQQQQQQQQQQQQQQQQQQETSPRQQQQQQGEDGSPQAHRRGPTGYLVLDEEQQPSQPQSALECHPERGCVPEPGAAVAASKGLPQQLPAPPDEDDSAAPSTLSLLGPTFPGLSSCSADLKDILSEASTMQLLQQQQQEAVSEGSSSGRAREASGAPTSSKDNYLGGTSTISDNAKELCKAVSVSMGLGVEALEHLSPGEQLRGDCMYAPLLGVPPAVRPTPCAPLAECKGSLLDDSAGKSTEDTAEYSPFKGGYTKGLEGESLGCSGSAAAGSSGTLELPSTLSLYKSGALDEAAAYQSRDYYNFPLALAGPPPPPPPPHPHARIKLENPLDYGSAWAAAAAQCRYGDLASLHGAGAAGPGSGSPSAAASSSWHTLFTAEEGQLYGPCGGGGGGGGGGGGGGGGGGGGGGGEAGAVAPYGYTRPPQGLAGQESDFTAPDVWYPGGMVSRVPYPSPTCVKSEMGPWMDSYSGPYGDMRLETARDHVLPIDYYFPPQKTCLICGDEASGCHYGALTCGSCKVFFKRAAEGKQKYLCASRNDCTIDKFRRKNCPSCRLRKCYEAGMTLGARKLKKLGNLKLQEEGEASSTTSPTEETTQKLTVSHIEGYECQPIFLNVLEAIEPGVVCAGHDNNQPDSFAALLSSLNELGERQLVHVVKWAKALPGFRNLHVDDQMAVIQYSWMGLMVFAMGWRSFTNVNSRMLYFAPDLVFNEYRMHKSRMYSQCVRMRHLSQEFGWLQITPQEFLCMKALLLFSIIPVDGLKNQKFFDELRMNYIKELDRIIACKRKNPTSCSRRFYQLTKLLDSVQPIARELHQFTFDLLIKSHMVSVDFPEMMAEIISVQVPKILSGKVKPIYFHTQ

For the molecule `CCCCCCCCCCCCCCn1cc[n+](C)c1`, the Potency was 34.7 µM (active) and 38.5 µM (active) and inactive in assay [1]; 21.9 µM (active) and 24.3 µM (active) and inactive in assay [2]; 55 µM (active) and 54.4 µM (active) and inactive in assay [3]; 39 µM (active) and 54.4 µM (active) and inactive in assay [4]; 7.78 µM (active) and 8.62 µM (active) in [5]; 39 µM (active) and 48.5 µM (active) and inactive in [7]. For the same molecule, the Potency in assay [9] is 30.7 µM (active) and 34 µM (active) and inactive; in [10], 612 nM (active) and 761 nM (active) and inactive; in [13] it was 17.3 µM (active) and 24.1 µM (active); in assay [14] it was 19.4 µM (active) and 27 µM (active). The Potency entry in assay [6], in [8], in assay [11], in assay [12] and in [15] was “inactive” throughout.
In the case of `Nc1ccc(Cl)cc1C(=O)c1ccccc1F`, the Potency entry in assay [1], in assay [16], in assay [3], in [4], in assay [17] and in assay [6] was “inactive” throughout. In addition, the Potency result in assay [7], in assay [8], in [9], in assay [10], in [11] and in assay [12] was “inactive” in each case. Further, the Potency result in [13], in assay [14] and in assay [15] was “inactive” in each case. The Potency in assay [18] was 10.6 µM (active).
In the case of `C=Cc1cccc(CCl)c1`, the Potency entry in assay [1], in [16], in [2], in [4], in [5] and in assay [17] was “inactive” throughout. The Potency entry in assay [6], in assay [7], in assay [8], in assay [9], in assay [10] and in assay [11] was “inactive” each time. The Potency result in [13], in assay [14] and in assay [15] was “inactive” in each case.
Turning to `S=C=NCCc1ccccc1`, the Potency in [1] was 49.1 µM (active); in [5] it was 49.1 µM (active); in assay [18], 48.7 µM (active); in assay [15], 61.3 µM (active). In addition, the Potency entry in assay [16], in assay [3], in assay [4], in assay [19], in [6] and in assay [7] was “inactive” throughout. Also, the Potency result in [8], in assay [9], in assay [10], in assay [11], in assay [13] and in [14] was “inactive” throughout.
For the molecule `CCOP(=S)(OCC)SC(CCl)N1C(=O)c2ccccc2C1=O` (stereo not given), the Potency entry in [1], in assay [16], in assay [3], in [4], in assay [5] and in [17] was “inactive” in each case. For the same molecule, the Potency result in assay [19], in assay [7], in assay [8], in assay [9], in [11] and in assay [12] was “inactive” in each case. For the same molecule, the Potency result in [13], in assay [14] and in [15] was “inactive” each time.
As for `CCCCC/C=C\C/C=C\C/C=C\C/C=C\CCCC(=O)NCC(=O)O`, the Potency result in assay [1], in assay [2], in assay [3], in assay [4], in assay [5] and in [17] was “inactive” each time. Besides, the Potency entry in assay [19], in assay [6], in assay [7], in [8], in [9] and in [10] was “inactive” throughout. For the same molecule, the Potency result in assay [11], in assay [12], in assay [13], in assay [14] and in assay [15] was “inactive” in each case. For the same molecule, in [20], the PLD induction was 0.136% [at 3.15 µM] (inactive).
Turning to `O=c1[nH]c(Cl)c(Cl)cc1Cl`, the Potency result in [1], in [2], in [3], in [4], in [5] and in assay [17] was “inactive” throughout. The Potency result in [6], in assay [7], in assay [8], in assay [9], in [18] and in [12] was “inactive” each time. The Potency entry in [13], in [14] and in assay [15] was “inactive” in each case.
